About 19,000 (20%) of roughly 96,000 compounds were called active. Not all results are given here. Unmarked numbers belong to inactive results.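 How the source made its calls: active means blocking of liver enzyme CYP2C9 beyond about 50% at 5 µM (limit read from the data); inactive means the rest.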

The record followed here is PubChem BioAssay AID777 (Sanford-Burnham Center for Chemical Genomics, 2007).

The target in the assay is Cytochrome P450 2C9 (Homo sapiens) (UniProt P11712). Description: blockers of cytochrome P450 2C9 activity – biochemical, luminescence, ADME assay, primary screen (AID 777). The conditions noted are these: CYP2C9 Supersomes, luciferin-H conversion, at 5 µM, stronger effect = higher value.
Sequence of Cytochrome P450 2C9 (Homo sapiens) (P11712 whole entry, looked up): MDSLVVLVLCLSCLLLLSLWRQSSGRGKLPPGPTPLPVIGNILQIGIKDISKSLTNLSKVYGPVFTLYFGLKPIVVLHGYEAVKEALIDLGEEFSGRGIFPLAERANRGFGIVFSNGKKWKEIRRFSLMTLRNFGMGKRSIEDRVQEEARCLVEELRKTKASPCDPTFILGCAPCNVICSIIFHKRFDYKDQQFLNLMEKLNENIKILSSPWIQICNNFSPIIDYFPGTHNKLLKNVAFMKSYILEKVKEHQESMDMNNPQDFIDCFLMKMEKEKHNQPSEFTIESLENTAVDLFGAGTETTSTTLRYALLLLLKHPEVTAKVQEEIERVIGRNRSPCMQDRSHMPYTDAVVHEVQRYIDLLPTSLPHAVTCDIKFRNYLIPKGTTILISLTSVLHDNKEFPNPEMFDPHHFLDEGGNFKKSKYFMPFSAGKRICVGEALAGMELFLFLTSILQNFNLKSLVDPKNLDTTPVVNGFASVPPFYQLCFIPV
As for `O=C(COc1ccc(F)cc1)N(CC1=CCS(=O)(=O)C1)c1ccccc1`, the inhibition was -18.6%. To `O=C(NCc1ccco1)C1CCCN(S(=O)(=O)c2ccccc2)C1` (stereo not given) belongs 30.4%. To `O=C(C1=C(O)C(=O)N(Cc2ccccc2)C1c1ccco1)c1ccco1` (stereo not given) belongs 24%; to `O=C(OCC(O)C(O)COC(=O)c1ccccc1)c1ccccc1` (stereo not given), 57.1% (active). The figure for `CN(CC(=O)NC1CCCCC1)S(=O)(=O)c1cccc2cccnc12` is -46%; for `COC(=O)C1C(=O)CC(C)(O)C(C(=O)OC)C1c1ccc2c(c1)OCO2` (stereo not given) it is 5.1%.

For the compound `CN1CCN(Cc2nc3c(c(=O)n(C)c(=O)n3C)n2Cc2cccc3ccccc23)CC1`, the inhibition was -8.7%.

With `O=C(CSc1nnc2scc(-c3ccc(F)cc3)n12)NCc1ccco1`, the inhibition is 55% (active). In the case of `COc1cc2c(cc1NC(=O)CN1CCN(S(=O)(=O)c3ccc(F)cc3)CC1)oc1ccccc12`, the inhibition was 78.7% (active).

Take `COc1cccc(N(CC(=O)Nc2cccc(F)c2)S(C)(=O)=O)c1`: the inhibition is 45.4%. For `CCOc1ccc(OCC)c(-c2c(=O)n(OCc3ccc(Cl)cc3)c3ccccc3[n+]2[O-])c1`, the inhibition is 49.9%. To `Cc1nonc1OCCn1nnnc1N` belongs 6.3%; to `COc1ccc(Nc2nc(=O)[nH]nc2C)cc1`, 1.9%. In the case of `COc1ccc(S(=O)(=O)N2CCOCC2)cc1C(=O)Nc1nc2ccccc2s1`, the inhibition was -3.9%.

`CCOC(=O)N1CCN(S(=O)(=O)c2cc(Br)cc3c2N(C(=O)C2CC2)CC3)CC1`: the inhibition is 50.2% (active). `Fc1ccccc1OCCSc1nc2ccccc2o1`: the inhibition was 21.5%. Turning to `C=CCn1c(N)c(S(=O)(=O)c2cccs2)c2nc3ccccc3nc21`, the inhibition was 86.3% (active). To `Cc1ccc(-c2nc(COC(=O)c3c(C)noc3C)cs2)cc1` belongs 28%; to `Cc1nnc(SCC(=O)N(C(C)C)C(C)C)nc1C`, -18.5%; to `Cc1ccn2cc(C(=O)NC3CCN(Cc4ccccc4)CC3)nc2c1`, 16.4%. To `Cc1c(C(=O)N2CC(C)OC(C)C2)sc2nc(-c3ccccc3)cn12` (stereo not given) belongs 1.3%.

Turning to `CC(Nc1nc(N2CCCC2)nc2ccccc12)c1ccccc1` (stereo not given), the inhibition was 11.6%. To `CCOc1ccc(NC(=O)C2CC(=O)N=C(N)S2)cc1` (stereo not given) belongs -2.4%; to `CCCNC(=O)NCc1ccc(N2CCCC2=O)cc1`, 17.2%; to `Cc1ccc(S/C(=N\S(=O)(=O)c2ccc(Cl)cc2)c2ccccc2)cc1`, 48.7%. The figure for `O=C(c1ccccc1)C(Cn1cncn1)C(Sc1ccccc1)c1ccccc1` (stereo not given) is 98.5% (active).

As to `COC(=O)CNC(=O)c1ccccc1F`, the inhibition is -2.7%. As for `COC(=O)c1sccc1NC(=O)c1cc(OC)c(OC)c(OC)c1`, the inhibition is 7.6%. The figure for `Cc1cc(=O)oc2ccc(OCC(=O)O)cc12` is 11.6%; for `NC(=O)c1ncc(C(F)(F)F)cc1Oc1ccc(F)cc1` it is 7.9%. For the compound `O=c1cc(Cn2nnc(-c3ccc(Cl)cc3)n2)nc2sccn12`, the inhibition was 63.5% (active). To `O=C(NCCc1ccccc1)c1ccc(NC2=NC3CS(=O)(=O)CC3S2)cc1` (stereo not given) belongs 0.2%; to `O=S(=O)(Nc1ccc2nc(-c3ccco3)[nH]c2c1)c1ccccc1`, 85.2% (active). The figure for `O=C(CSc1ccccc1)Nc1ccc(NC(=O)c2ccco2)cc1` is 42.7%; for `COc1ccccc1N=C1SC(C)CN1C(=O)C1CCC1` (stereo not given) it is -6.6%; for `COc1ccc2oc(C)c(NC(C)=O)c2c1` it is -8.9%. The figure for `O=C(COc1ncnc2c(Cl)cc(Cl)cc12)N1CCN(S(=O)(=O)c2ccccc2)CC1` is -7.6%; for `COc1ccc(-c2nnc(SC(=O)N3c4ccccc4Sc4ccccc43)o2)cc1` it is 83.1% (active); for `C=CCSc1nc(Cc2ccc(Cl)cc2)nc2ccccc12` it is 2.7%.

With `COC(=O)C(C)n1cnc2c(nnn2-c2cccc(Cl)c2)c1=O` (stereo not given), the inhibition is 1.7%. To `O=c1cc(CSc2ccccn2)nc(N2CCN(c3ccccc3)CC2)[nH]1` belongs 3.6%. Consider `O=C(Nc1ccc(-c2nnc(-c3ccccc3)o2)cc1)C1CCCO1` (stereo not given), for which the inhibition was -11.1%.

Turning to `O=c1c2ccccc2c(-c2ccc(Br)cc2)nn1Cc1ccccc1`, the inhibition was 21.5%.

On to `COc1ccc2oc(=O)c(C(=O)N3CCN(c4ccccc4F)CC3)cc2c1`, for which the inhibition was 28.7%. The figure for `Cc1noc(C)c1CSc1nc2cc(S(=O)(=O)N3CCOCC3)ccc2o1` is 54% (active); for `CC(C)(CSc1nncn1/N=C/c1ccco1)NS(=O)(=O)c1ccc(Cl)cc1` it is 61.2% (active); for `O=C(NC1(C(F)(F)F)NC(=O)N(Cc2cccnc2)C1=O)c1ccccc1Cl` (stereo not given) it is 2.6%.

As to `CCOC(=O)N1CCC(NC(=O)c2cnn3ccccc23)CC1`, the inhibition was 9.8%.

Turning to `COC(=O)CN(c1nc(C)c(Cl)c(OC)n1)S(=O)(=O)c1ccc(C)cc1`, the inhibition is 34.3%. On to `Cn1c(=O)c2cn(-c3cccc4ccccc34)cc2n(C)c1=O`, for which the inhibition is 71.3% (active).

With `CC(CO)N1CCS(=O)(=O)CC1` (stereo not given), the inhibition was -5.6%. To `CN(C)C(CNC(=O)CCCOc1ccccc1)c1ccco1` (stereo not given) belongs 51.7% (active); to `COC(=O)C1C(=O)c2c([nH]c(C(=O)OCCSC)c2C)CC1C` (stereo not given), 32.8%. The figure for `Cc1ccccc1-n1nc(C)c2cc(C(=O)NC3CC3)sc21` is 37.1%; for `O=C(Nc1c2c(nn1-c1ccc(F)cc1)CS(=O)C2)C12CC3CC(CC(C3)C1)C2` (stereo not given) it is 14.4%; for `O=C(Nc1nnc(SCc2c(Cl)cccc2Cl)s1)C1CCCO1` (stereo not given) it is -65.7%.

Turning to `Cc1cc(NC(=O)Nc2ccccc2)n(-c2ccccc2)n1`, the inhibition was 14.5%.

As for `O=C1CC(c2cccc(F)c2)C2=C(CCCC2=O)N1` (stereo not given), the inhibition was 12.1%.

With `O=C(NCc1ccco1)c1cccn2c(=O)c3c4c(sc3nc12)CCCC4`, the inhibition was 59.8% (active). To `Cn1c(C(=O)NCCCN2CCCCC2)cc2sccc21` belongs 6.6%; to `COc1ccc(S(=O)(=O)NC2(C(F)(F)F)N=C3SCCN3C2=O)cc1` (stereo not given), -5.2%; to `Cc1cccc(C)c1NC(=O)CCCSc1nnc(-c2ccco2)n1-c1ccccc1`, 25.6%. The figure for `COc1ccc(-c2nnc(SCC(=O)NC3CCCCC3)o2)cc1OC` is 7%; for `COc1ccc(C(c2nnnn2Cc2cccs2)N2CCN(c3ccccc3)CC2)cc1OC` (stereo not given) it is 61.5% (active). To `CCOC(=O)C1CCCN(Cc2nc(N)nc(Nc3ccc(C)cc3)n2)C1` (stereo not given) belongs 13.1%. Regarding `CCN(CC)CCN1C(=O)C(=O)/C(=C(/O)c2cnn(-c3ccccc3)c2C)C1c1cccs1` (stereo not given), the inhibition was -11.5%. `c1ccc(CSc2nnc(-c3ccco3)n2Cc2ccccc2)cc1`: the inhibition was 31.7%. The figure for `O=C(/C=C/c1ccc(Cl)cc1Cl)NCc1ccco1` is -2.5%. To `Cc1ccc2nc(NC3=NCN(CCc4ccccc4)CN3)nc(C)c2c1` belongs -5.5%.

As for `CCOc1ccc(NC(=O)CN(C)CC(=O)Nc2cccc(Cl)c2C)cc1OCC`, the inhibition was 56.1% (active).
